# Data published in the supplement of paper PMC6555819.
# Key:
# Assay in all cases: PBM binding z-score (relative to random genomic background probes); higher = stronger binding; sequences stand for … in GC…GCGATTGACAGCGTAGAATGAAGG
# [1] = system: FXR:RXRa (NR concentration 270 nM, RXRa partner concentration 90 nM)
# In short: (§1)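 On custom Agilent 4×180K arrays, double-stranded probes with 34-nt variable regions carried direct-repeat seeds, single-nucleotide variants, half-site ablations or random human genomic background. Ligand-free nuclear receptor dimers were applied for 1 h, and binding was read with antibodies against each partner (one per run). Binding z-scores come from regression-normalized fluorescence, with the random background probes as reference.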
# [2] = system: LXRa:RXRa (NR concentration 270 nM, RXRa partner concentration 90 nM)
# In short: as §1
# [3] = system: LXRa homodimer (NR concentration 270 nM)
# In short: as §1
# [4] = system: LXRb:RXRa (NR concentration 270 nM, RXRa partner concentration 90 nM)
# In short: as §1
# [5] = system: LXRb homodimer (NR concentration 270 nM)
# In short: as §1
# [6] = system: PPARa:RXRa (NR concentration 270 nM, RXRa partner concentration 90 nM)
# In short: as §1
# [7] = system: PPARg:RXRa (NR concentration 180 nM, RXRa partner concentration 90 nM)
# In short: as §1
# [8] = system: PPARg:RXRa 270nM:90nM, anti-RXR (NR concentration 270 nM, RXRa partner concentration 90 nM)
# In short: as §1
# [9] = system: PPARg:RXRa 30nM:10nM, anti-RXR (NR concentration 30 nM, RXRa partner concentration 10 nM)
# In short: as §1
# [10] = system: PPARg:RXRa 90nM:30nM, anti-RXR (NR concentration 90 nM, RXRa partner concentration 30 nM)
# In short: as §1
# [11] = system: PPARg:RXRa DBDmut IVT, anti-RXR (DBD mutation: RXRa K156A/R161A, NR concentration 270 nM, RXRa partner concentration 90 nM)
# In short: as §1
# [12] = system: PPARg:RXRa IVT, anti-PPARg (NR concentration 270 nM, RXRa partner concentration 90 nM)
# In short: as §1
# [13] = system: PPARg DBDmut:RXRa IVT, anti-PPARg (DBD mutation: PPARg1 K132A/R137A, NR concentration 270 nM, RXRa partner concentration 90 nM)
# In short: as §1
# [14] = system: PPARg DBDmut IVT, anti-PPARg (DBD mutation: PPARg1 K132A/R137A, NR concentration 270 nM)
# In short: as §1
# [15] = system: PPARg homodimer (NR concentration 180 nM)
# In short: as §1
# [16] = system: PXR:RXRa (NR concentration 270 nM, RXRa partner concentration 90 nM)
# In short: as §1
# [17] = system: PXR homodimer (NR concentration 270 nM)
# In short: as §1
# [18] = system: RARa:RXR (NR concentration 270 nM, RXRa partner concentration 90 nM)
# In short: as §1
# [19] = system: RARa homodimer (NR concentration 270 nM)
# In short: as §1
# [20] = system: RARb:RXRa (NR concentration 270 nM, RXRa partner concentration 90 nM)
# In short: as §1
Sequence,PBM binding z-score [1],PBM binding z-score [2],PBM binding z-score [3],PBM binding z-score [4],PBM binding z-score [5],PBM binding z-score [6],PBM binding z-score [7],PBM binding z-score [8],PBM binding z-score [9],PBM binding z-score [10],PBM binding z-score [11],PBM binding z-score [12],PBM binding z-score [13],PBM binding z-score [14],PBM binding z-score [15],PBM binding z-score [16],PBM binding z-score [17],PBM binding z-score [18],PBM binding z-score [19],PBM binding z-score [20]
TAGCCTAGATCATTGGGCCAGTATAGTACGCATC,-0.685,-0.948,-0.567,-0.649,-0.658,-0.513,0.37,-0.537,-0.101,-0.125,0.771,0.88,0.335,-0.32,-0.814,-0.775,-0.695,-0.564,-0.292,-1.15
CCTTACCGGTCACTCCAGGTTATAGCATCGGAGT,2.6,6.15,4.71,2.67,1.65,1.3,0.603,0.901,0.0814,0.653,1.13,1.44,-0.00194,-0.042,1.6,1.94,1.24,1.37,1.2,2.9
TCATATCGGTAAAAGGTGAAAGTCGGTGTGGTAA,1.65,1.77,0.323,1.52,0.181,4.23,6.69,6.91,6.64,7.74,3,3.46,0.579,1.77,2.19,1.25,0.807,2.24,1.92,1.97
CCTTACGGGTCACTGTCAGGTTATAGCATTTGGA,5.05,4.27,0.129,3.23,-0.0879,4.73,3.83,4.04,1.22,2.8,3.32,3.7,0.509,-0.255,3.86,3.99,-0.056,4.71,1.03,3.87
TCAGACATGTGAAGGTAACTCAGGTACGCAGTCG,0.329,1.23,-0.167,0.691,-0.43,0.662,0.745,1.37,3.48,2.63,1.82,-0.0574,0.0996,0.0128,-0.0995,0.383,-0.196,0.493,0.114,0.199
GCGACTGGGGCAAAGCAGGTTACCACAAGGTTGG,0.61,-0.0445,-0.447,0.204,-1.07,1.14,1.35,1.34,-0.386,0.797,4.37,3.9,-0.49,-1.47,0.0526,0.473,-0.466,0.796,-0.331,0.888
TGTCAAAGTTCAAAGGCAACGTAAGTATCCACAC,6.68,6.1,4.08,3.86,1.39,5.04,8,7.39,5,7.03,-0.195,3.82,1.26,1.83,3.71,4.86,2.97,3.97,1.3,4.97
ACTAGCAGGCCAAGGGTCAGTCAAGATTAGTCCG,1.44,1.16,-0.0253,1.33,-0.691,3.79,6.42,6.45,5.89,6.62,0.997,2.79,-0.401,-0.926,1.54,1.69,-0.439,2.56,-0.0893,2.85
AGAATGAGGTTACCAAAGATCAGAGAAACGCTTG,2.03,6.18,0.173,3.6,-0.0648,3.32,2.75,2.19,0.774,1.78,3.76,3.32,1.01,0.709,0.304,1.28,0.161,2.02,0.489,2.09
CCTCGGAGGACAGAAGGGCAGAGCTGTCCGCTTT,-0.424,-0.658,-0.967,-0.952,-1.04,-1.11,-0.572,-0.994,-1.32,-1.13,-0.39,-0.863,-1.35,-1.74,-0.82,-0.857,-0.749,-0.782,-0.361,1.2
TGTCAAAGTTCGAAGGTAACGTAAGTATCCACAC,1.54,1.56,0.166,1.27,-0.175,2.58,4.57,5,2.28,4.19,-0.516,2.26,1.29,0.86,0.387,1.64,0.292,2.13,0.23,2.34
TCATATAGGTGAATGCTAGGTGAAAGTCCGATCT,1.13,0.917,-0.0779,0.789,-0.221,2.55,2.75,3.13,3.54,3.07,6.19,5.78,1.9,1.82,1.06,0.532,-0.173,1.33,0.882,1.22
AGAACGAGGGCAACGAGTTGATAGCACGGGTGGC,0.357,0.068,-0.499,-0.258,-0.674,1.59,1.67,1.29,0.0508,0.609,3.47,3.2,0.361,-0.0508,-0.253,1.49,3.88,0.217,-0.868,2.23
TTACCAAGGTGAGCCGAGGTCGTTGATCCAACTC,2.53,1.33,-0.48,1.11,-1.11,2.19,0.623,1.32,-0.155,0.541,1.46,2.45,0.0524,0.067,-0.0527,4.95,0.39,1.95,-0.75,1.99
